The campaign covered roughly 1,400 compounds. About 350 (25%) were called active. Roughly 2% stayed inconclusive and do not appear here. No rule for the calls is given here. A selection follows. Entries with a potency or affinity are not part of this list.
Experiment: C. difficile growth inhibition, confirmation, 4-point retest (AID 1224921);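 also: plate controls were DMSO wells for no effect and levofloxacin 16 µg/mL wells for full effect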
Details: Clostridioides difficile clinical isolate growth, OD600, 24 h, stronger effect = lower value; at 30 µM unless noted

Max activity, inactive:
C[C@@H]1CN([C@@H](C)CO)C(=O)Cc2cc(NS(C)(=O)=O)ccc2O[C@H]1CN(C)Cc1ccccc1 38.5% [at 35 µM]
N#C[C@H]1[C@@H](c2ccccc2)[C@@H](CO)N1S(=O)(=O)c1ccc(-c2ccccc2)cc1 40.9%
Cc1ccc(-c2cnc3c(c2)C(=O)N([C@@H](C)CO)C[C@H](C)[C@@H](CN(C)C(=O)c2ccccc2)O3)cc1 -9.22% [at 0.5 µM]
CN(C)CC(=O)N[C@H]1C=C[C@H](CC(=O)NCCN2CCCCC2)O[C@@H]1CO 12.7% [at 8 µM]
N#C[C@H]1[C@@H](c2ccc(-c3ccccc3)cc2)[C@@H](CO)N1C(=O)Cc1ccncc1 13.6%
CCC(=O)N[C@@H]1C=C[C@@H](CC(=O)OC)O[C@H]1CO -12.2% [at 8 µM]
C[C@@H]1CN([C@H](C)CO)S(=O)(=O)c2ccc(C#CCC3CCCC3)cc2O[C@@H]1CN(C)C(=O)c1ccccn1 46.2% [at 8 µM]
C[C@@H]1CN([C@H](C)CO)C(=O)c2cccc(N(C)C)c2O[C@H]1CN(C)Cc1ccc(C(F)(F)F)cc1 26.1%
CO[C@H]1CN(C)C(=O)c2ccc(NC(=O)c3ccc(F)cc3)cc2OC[C@@H](C)N(C(=O)CN(C)C)C[C@H]1C -10.6% [at 1.95 µM]
C[C@@H]1CCCCO[C@H](CN(C)CC2CCCCC2)[C@H](C)CN([C@@H](C)CO)C(=O)c2cc(NC(=O)Nc3cccc4ccccc34)ccc2O1 -10.7%
C[C@H]1CCCCO[C@@H](CN(C)CC2CCCCC2)[C@@H](C)CN([C@@H](C)CO)C(=O)c2cc(NC(=O)Nc3cccc4ccccc34)ccc2O1 27.7% [at 8 µM]
C[C@H](CO)N1C[C@H](C)[C@@H](CN(C)CC2CCCCC2)OCCCC[C@H](C)Oc2ccc(NC(=O)Nc3cccc4ccccc34)cc2C1=O 21.6%
C[C@@H]1CCCCO[C@H](CN(C)CC2CCCCC2)[C@@H](C)CN([C@H](C)CO)C(=O)c2cc(NC(=O)Nc3cccc4ccccc34)ccc2O1 12.9% [at 8 µM]
C[C@@H]1CN([C@H](C)CO)S(=O)(=O)c2ccc(C#CCC3CCCC3)cc2O[C@H]1CN(C)C(=O)c1ccccn1 43.5%
CO[C@@H]1CN(C)C(=O)c2ccc(NC(C)=O)cc2OC[C@@H](C)N(Cc2cc(F)ccc2F)C[C@H]1C -9.54% [at 8 µM]
Cc1ccc(-c2ccc3c(c2)O[C@@H](CN(C)Cc2cccnc2)[C@@H](C)CN([C@@H](C)CO)S3(=O)=O)cc1 35.1%
CN(C)C(=O)c1ccc(-c2ccc([C@@H]3[C@@H](CO)N(C(=O)C4CCCCC4)[C@H]3C#N)cc2)cc1 -13.2% [at 0.5 µM]
C[C@H]1CCCCO[C@@H](CN(C)C(=O)Nc2ccc(C(F)(F)F)cc2)[C@@H](C)CN([C@@H](C)CO)C(=O)c2cc(NS(=O)(=O)c3ccc(Cl)cc3)ccc2O1 12.1%
C[C@H](CO)N1C[C@H](C)[C@H](CN(C)C(=O)Nc2ccc(C(F)(F)F)cc2)OCCCC[C@H](C)Oc2ccc(NS(=O)(=O)c3ccc(Cl)cc3)cc2C1=O 14.5%
COc1ccc(NC(=O)Nc2cccc3c2O[C@H](CN(C)C(=O)NC2CCCCC2)[C@@H](C)CN([C@H](C)CO)C3=O)cc1 -16%
CO[C@H]1CN(C)C(=O)c2cc(NS(=O)(=O)c3ccc(Cl)cc3)ccc2OC[C@@H](C)N(C(=O)NC(C)C)C[C@@H]1C 11.8%
C[C@H](O)C#Cc1ccc2c(c1)O[C@@H](CN(C)C(=O)c1ccccc1)[C@@H](C)CN([C@@H](C)CO)S2(=O)=O -12.7%
C[C@H](CO)N1C[C@H](C)[C@@H](CN(C)Cc2ccccn2)Oc2cc(C3=CCCCC3)ccc2S1(=O)=O 33.3%
C[C@@H]1CN([C@@H](C)CO)C(=O)Cc2cc(N(C)C)ccc2O[C@H]1CN(C)Cc1ccccc1 9.89%
CO[C@@H]1CN(C)C(=O)c2cc(NC(=O)NC(C)C)ccc2OC[C@H](C)N(C)C[C@@H]1C -5.88%
CCS(=O)(=O)Nc1ccc2c(c1)OC[C@H](C)NC[C@@H](C)[C@@H](OC)CN(C)C2=O 10.9%
CN(C)C(=O)c1ccc(-c2ccc([C@@H]3[C@@H](C#N)N(C(=O)C4CC4)[C@H]3CO)cc2)cc1 19.6% [at 1.95 µM]
O=C(Nc1cc(F)ccc1F)N[C@H]1CC[C@H](CC(=O)N2CCc3ccccc3C2)O[C@@H]1CO -10.9% [at 8 µM]
C[C@H](CO)N1C[C@H](C)[C@@H](CN(C)Cc2ccc(C(F)(F)F)cc2)OCCCC[C@H](C)Oc2ccc(NC(=O)CCCN(C)C)cc2C1=O 16.3%
C[C@@H]1CN([C@@H](C)CO)C(=O)c2cc(NC(=O)Nc3ccc(C(F)(F)F)cc3)ccc2O[C@@H](C)CCCCO[C@@H]1CN(C)C 6.76% [at 8 µM]
C[C@@H]1CN([C@@H](C)CO)C(=O)c2cc(NC(=O)CCCN(C)C)ccc2O[C@@H](C)CCCCO[C@@H]1CN(C)Cc1ccc(C(F)(F)F)cc1 -16.2% [at 1.95 µM]
C[C@@H]1CN([C@@H](C)CO)C(=O)c2cc(NC(=O)Nc3ccc(C(F)(F)F)cc3)ccc2O[C@@H](C)CCCCO[C@H]1CN(C)C 31.7% [at 8 µM]
CCCN(C)C[C@H]1OCCCC[C@H](C)Oc2ccc(NC(=O)Nc3cccc4ccccc34)cc2C(=O)N([C@@H](C)CO)C[C@H]1C 13.8%
C[C@@H]1CN([C@@H](C)CO)C(=O)c2ccccc2-c2ccccc2CO[C@H]1CN(C)C(=O)CCN(C)C -7.53% [at 0.5 µM]
CO[C@H]1O[C@H](CO)[C@@H](OC(=O)Nc2cccc(F)c2)[C@H](OC(=O)Nc2ccc3c(c2)OCO3)[C@H]1OC(=O)Nc1ccc2c(c1)OCO2 8.7%
C[C@H](CO)N1C[C@H](C)[C@@H](CN(C)CC2CCCCC2)Oc2ccc(NC(=O)Cc3cn(C)c4ccccc34)cc2CC1=O 22.1% [at 1.95 µM]
CCCNC(=O)Nc1ccc2c(c1)C(=O)N(C)C[C@H](OC)[C@H](C)CN(C)[C@@H](C)CO2 -3.68% [at 0.5 µM]
C[C@@H]1CN([C@H](C)CO)C(=O)c2c(c3ccccc3n2C)-c2ccccc2CO[C@@H]1CN(C)C(=O)N[C@H](C)c1ccccc1 9.23% [at 35 µM]
CCCNC(=O)Nc1ccc2c(c1)C(=O)N(C)C[C@@H](OC)[C@@H](C)CN(CC1CCCC1)[C@@H](C)CO2 -4.03% [at 1.95 µM]
O=C(C[C@@H]1CC[C@@H]2[C@H](COC[C@H](O)CN2CC2CCCCC2)O1)NCc1ccc(Cl)cc1 22.4% [at 8 µM]
CO[C@H]1CN(C)C(=O)c2ccc(NC(=O)c3ccc(F)cc3)cc2OC[C@H](C)N(C(=O)CN(C)C)C[C@H]1C -10.1%
O=C(C[C@H]1C[C@H]2c3cc(NC(=O)CC4CC4)ccc3O[C@H]2[C@@H](CO)O1)NCc1cccc(F)c1 -3.04% [at 1.95 µM]
Cc1ccc(-c2ccc3c(c2)O[C@H](CN(C)Cc2ccncc2)[C@H](C)CN([C@H](C)CO)S3(=O)=O)cc1 34.8%
C[C@H](CO)N1C[C@H](C)[C@H](CN(C)Cc2cccc(C(=O)O)c2)OCc2ccccc2-c2c(n(C)c3ccccc23)C1=O -7.45% [at 0.5 µM]
CC1=CC2(CO)C(=O)[C@]3(CO3)[C@H]1[C@H]1[C@]2(C)C=C(CO)C(=O)[C@]12CO2 15.6%
Cc1ccc(F)cc1S(=O)(=O)N[C@@H]1CCN(Cc2ccc(OC(C)C)cc2)C1 34.7% [at 8 µM]
C[C@@H]1CN([C@H](C)CO)C(=O)c2c(c3ccccc3n2C)-c2ccccc2CO[C@H]1CN(C)C(=O)c1ccncc1 18.8%
COc1ccccc1-c1ccc2c(c1)O[C@H](CN(C)C(=O)c1ccccc1)[C@H](C)CN([C@@H](C)CO)S2(=O)=O 42.3%
C[C@H](CO)N1C[C@H](C)[C@@H](CN(C)S(=O)(=O)c2ccsc2)OCc2ccccc2-c2ccccc2C1=O 26.8%
CO[C@@H]1CN(C)C(=O)c2ccc(NS(=O)(=O)CC(F)(F)F)cc2OC[C@@H](C)N(C(=O)NC(C)C)C[C@H]1C 14.6%
Cc1noc(C)c1NC(=O)N(C)C[C@@H]1Oc2ccc(NC(=O)CCCCCC(=O)Nc3ccccc3N)cc2C(=O)N([C@@H](C)CO)C[C@@H]1C -8.05% [at 1.8 µM]
CO[C@H]1CN(C)C(=O)c2cc(NC(=O)NC3CCCCC3)ccc2OC[C@@H](C)N(CCc2ccccc2)C[C@H]1C 25.3%
CC(C)CC#Cc1ccc2c(c1)O[C@H](CN(C)Cc1ccncc1)[C@@H](C)CN([C@H](C)CO)S2(=O)=O 17.5%
C[C@@H]1CN([C@@H](C)CO)C(=O)c2cc(/C=C/c3ccccc3)cnc2O[C@H]1CN(C)C(=O)CN(C)C 18%
COCC#Cc1ccc2c(c1)O[C@@H](CN(C)Cc1ccncc1)[C@@H](C)CN([C@H](C)CO)S2(=O)=O 17.6%
O=C(NCCc1ccccc1)[C@H]1[C@H](CO)[C@H]2Cn3c(cccc3=O)[C@@H]1N2C(=O)C1CC1 -7.04%

Source: PubChem BioAssay AID1224921 (Broad Institute, 2016)
